The values below come from PubChem BioAssay (NCI).

About 83,000 compounds went through this panel and 20% of them were active in at least one assay; those are over-represented in the sample as a whole.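 Note: values are percent growth. 100 is the growth of untreated cells, values between 100 and 0 indicate rising inhibition; between -100 and 0 indicates cell death.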 Values without a mark were called inactive. Active and inactive are the calls of the source. How the source made its calls: active means growth percent below 10; inactive means the rest.

Holding throughout (assay): NCI-60 one-dose screen, 48 h (100 = growth as untreated, 0 = no growth, -100 = all killed)
Common to all, as to details: 10 µM unless noted

For assay [1], the system named is SR leukemia.
For assay [2], the system named is RPMI-8226 leukemia.
For assay [3], the system named is OVCAR-8 ovarian.
Assay [4] relates to OVCAR-5 ovarian.
The subject of assay [5] is OVCAR-4 ovarian.
Assay [6] concerns SK-OV-3 ovarian.
For assay [7], the system named is IGROV1 ovarian.
Assay [8] has as its system OVCAR-3 ovarian.
In assay [9] the test system is HS 578T breast.
In assay [10] the test system is NCI/ADR-RES ovarian.
The test system of assay [11] is T-47D breast.
The test system of assay [12] is BT-549 breast.
In assay [13] the test system is MDA-MB-435 melanoma.
In assay [14] the test system is SW-620 colon.
Assay [15] deals with MCF7 breast.
The test system of assay [16] is HCT-116 colon.
The subject of assay [17] is HCC-2998 colon.
In assay [18] the test system is KM12 colon.

With `COc1ccccc1/C=C/C(=O)c1nnn(-c2ccc(C(=O)O)cc2)c1C`, the growth in assay [1] was 67%; in [2], 90.4%; in assay [3] it was 91.6%; in [4], 113%; in assay [5], 101%; in assay [6], 106%. In addition, the growth in assay [7] was 90.4%; in [8], 89.2%; in assay [9], 106%; in assay [10], 93.5%; in assay [11], 87.9%; in assay [12] it was 96.4%. For the same molecule, the growth is 87.8% in [13]; 102% in assay [14]; 54.2% in assay [15]; 68% in assay [16]; 102% in assay [17]; 93.8% in assay [18].
Turning to `c1ccc(-c2c(-c3ccccc3)[n+](Cc3ccc4ccccc4c3)c(-c3ccccc3)n2Cc2ccc3ccccc3c2)cc1`, the growth in assay [1] is -41.1% (active); in assay [2], -30.5% (active); in [3], -69.3% (active); in [4], -96.3% (active); in assay [5], -75% (active); in [6], -92.9% (active). Further, the growth in assay [7] is -76.5% (active); in assay [8], -87.8% (active); in assay [9], -50.4% (active); in assay [10] it was -65.8% (active); in assay [11], -60.9% (active); in assay [12], -87.1% (active). For the same molecule, the growth in assay [13] is -93.9% (active); in [14], -81.7% (active); in assay [15], -72.9% (active); in assay [16], -74.8% (active); in assay [17], -90.3% (active); in [18], -82.9% (active).
Take `ClC(Cl)c1nc(-c2cccs2)n2nc(-c3ccccc3)cc2n1`: the growth in [1] is 58.1%; in [2], -25.6% (active); in assay [3], 12%; in assay [4], -8.51% (active); in [5], 10.7%; in [6], 20.2%. Also, the growth in assay [7] was 47.2%; in [8], -37.4% (active); in assay [9], -21.1% (active); in assay [10], -20.7% (active); in [11], 2.65% (active); in [12] it was 87.4%. Besides, the growth in assay [13] is -9.17% (active); in [14], -1.61% (active); in assay [15] it was -4.41% (active); in assay [16], -23.7% (active); in assay [17], -71.3% (active); in assay [18], -36.4% (active).
`O=C(CSc1ccc(-c2nc3ccccc3[nH]2)cn1)N1CCN(c2ccccc2F)CC1`: the growth in [1] is 52.5%; in assay [2], 50.2%; in assay [3], 37.4%; in assay [4], 107%; in assay [5] it was 24.2%; in [6] it was 95.4%. For the same molecule, the growth was 80.7% in assay [7]; 50.7% in [8]; 89.4% in [9]; 29% in assay [10]; 16.7% in assay [11]; 27.8% in assay [12]. The growth in [13] was 53.9%; in assay [14], 106%; in assay [15], 55.7%; in assay [16], 68.1%; in assay [17], 96.5%; in assay [18], 68.8%.
For the molecule `N#Cc1c(NC(=O)c2ccccc2C(F)(F)F)sc2c1CCC(=O)C2`, the growth in assay [1] is 20.8%; in [2], -2.1% (active); in assay [3], 16.3%; in assay [4] it was 8.8% (active); in [5] it was 2.89% (active); in [6] it was 91.1%. The growth in [7] is 15.2%; in assay [8] it was 4.15% (active); in assay [9] it was 30.4%; in assay [10], 4.69% (active); in assay [11], 1.79% (active); in assay [12] it was 11.7%. The growth in assay [13] was 0.916% (active); in assay [14], 3.92% (active); in assay [15], 3.89% (active); in assay [16] it was 8.03% (active); in [17] it was 27.6%; in [18], 5.98% (active).
Take `COC1=C(c2ccccc2)C(=O)C(OC)=C(c2ccccc2)C1=O`: the growth in assay [1] was 79.8%; in [2], 93.5%; in assay [3] it was 100%; in assay [4], 119%; in assay [5], 59.6%; in assay [6], 81.2%. Further, the growth in assay [7] was 93.2%; in assay [8] it was 72.6%; in assay [9] it was 96.8%; in assay [10], 102%; in [11], 60.9%; in assay [12], 104%. The growth was 93.7% in assay [13]; 98.8% in assay [14]; 85.2% in [15]; 96.3% in [16]; 94.4% in [17]; 98.6% in assay [18].
Take `O=C(NCCCNc1cc(-c2cn(-c3ccccc3)nc2-c2cccc(O)c2)ccn1)Nc1cc(C(F)(F)F)cc(C(F)(F)F)c1`: the growth in assay [1] was 53.9%; in assay [2], 43.9%; in assay [3], 75.7%; in assay [4], 88.8%; in assay [5], 66.9%; in assay [6], 89.3%. For the same molecule, the growth in assay [7] is 64%; in assay [8] it was 86.5%; in assay [9], 57.3%; in assay [10], 69.7%; in [11], 77.5%; in assay [12] it was 84.9%. The growth in assay [13] is 75.3%; in assay [14] it was 94.2%; in [15], 59.1%; in assay [16], 51.2%; in assay [17], 66.8%; in [18], 58.1%.
On to `COc1cc(C(=O)C[n+]2ccc3ccccc3c2)cc(OC)c1OC`, for which the growth in assay [1] was 102%; in assay [2], 111%; in assay [3], 100%; in [4], 102%; in assay [5] it was 104%; in assay [6], 97.1%. Besides, the growth was 95.8% in [7]; 105% in [8]; 94% in [9]; 101% in [10]; 96.3% in [11]; 107% in [12]. The growth is 100% in assay [13]; 94% in assay [14]; 96.3% in [15]; 95.9% in assay [16]; 103% in assay [17]; 96.1% in [18].
